The values below come from PubChem BioAssay (NCI).

Several values for one entry are separate records, joined by “and”; a condition that tells them apart may be missing. Identical values can stand only once. This is part of a sample that, as a whole, favours compounds with a hit. Of some 83,000 tested, about 20% had one in any assay.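 Compound tested at a single concentration for 48 hours in 96-well plates; a percent growth value below 10 was scored as active.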 Activity calls are given as the source filed them.

This assay concerns HL-60(TB) leukemia. The experiment in a line: NCI-60 one-dose screen, 48 h (100 = growth as untreated, 0 = no growth, -100 = all killed). The following applies: 10 µM unless noted.
As to `O=C(CN1CCN(c2cc3c(cc2F)c(=O)c(C(=O)O)cn3C2CC2)CC1)Nc1ccc(Cl)cc1`, the growth is 89.5% (inactive) and 98.4% (inactive).

Regarding `COC(=O)c1ccccc1Br`, the growth is 76.5% (inactive).

Take `N#Cc1c(-c2ccc(C(F)(F)F)cc2)cc(N2CC(O)C2)n2c1nc1ccccc12`: the growth is 118% (inactive).

For `COc1ccccc1C(C[N+](=O)[O-])c1c(-c2ccccc2)[nH]c2cc(C)ccc12` (stereo not given), the growth is 58.9% (inactive).

`Oc1ccc(O)c(-[n+]2ccccc2)c1`: the growth was 101% (inactive).

On to `O=C(OCc1ccc2c(Br)cc(Br)c(O)c2n1)c1cc2ccccc2[nH]1`, for which the growth is -46.1% (active).

Take `OCCOCCN(Cc1ccccn1)Cc1cc(I)cc(I)c1O`: the growth was 63.3% (inactive).

Take `[2H]c1nc(Nc2ncc(F)c(-c3cc(F)c4nc(C)n(C(C)C)c4c3)n2)c([2H])c([2H])c1CN1CCN(C([2H])([2H])C([2H])([2H])[2H])CC1`: the growth is 34.6% (inactive).

Turning to `Cc1cc(NCc2cc(Nc3ccnc4cc(Cl)ccc34)ccc2F)nc(N2CCN(c3ccccc3)CC2)n1`, the growth is -40.7% (active).

`COc1ccc2[nH]cc(-c3nc(-c4cn(C)c5c(Cl)nccc45)cs3)c2c1`: the growth is 30.5% (inactive).

For the compound `CCCCCCC1(C)NCCO1` (stereo not given), the growth was 91.2% (inactive).

Regarding `O=S(=O)(NCCCNc1cc(-c2cn(-c3ccccc3)nc2-c2cccc(O)c2)ccn1)c1ccccc1`, the growth is 42.8% (inactive).

With `C#CC(=O)Nc1cccc2c1cc(C)n2-c1nc2c(c(NCc3ccccc3)n1)CCCC2`, the growth is -40.1% (active).

Consider `Cc1ccc2c(C(C[N+](=O)[O-])c3ccccc3F)c(-c3ccccc3)[nH]c2c1` (stereo not given), for which the growth is 27.3% (inactive).

For `CC(C)[C@@H]1CC[C@@H]2[C@@H]1[C@H](OC(=O)/C=C/c1ccccc1)[C@]1(C(C)C)C[C@@H](OC(=O)CO)[C@@]2(C)O1`, the growth is 84.6% (inactive).

As for `CCOc1nc(-c2ccccc2)cc2c(O)c(C(=O)O)[nH]c(=O)c12`, the growth is 120% (inactive).

Take `Cc1ccccc1NC(=O)N/C(N)=N/c1nc(C)c(C)s1`: the growth was -2.57% (active).

Consider `O=C1NC(=O)C2(CCCC2C(=O)O)N1` (stereo not given), for which the growth was 97.1% (inactive).

With `CC(C)Sc1nc(NN)c(C#N)c(-c2ccccc2)n1`, the growth is 98.8% (inactive).

Turning to `O=C(Nc1ccc(Cl)cc1)c1cc(-c2ccc(F)cc2)c2sc(=O)[nH]c2n1`, the growth is -30.6% (active).

Take `CCN1/C(=C\c2cc[n+](CC)c3ccccc23)C=Cc2ccccc21`: the growth is 5.97% (active).

In the case of `COc1ccc(/C=C/C(=O)O)cc1OC`, the growth was 103% (inactive) and 102% (inactive).

For `CCOC(=O)c1sc2ncc(-c3ccc(OC)cc3)n2c1C`, the growth was 86.5% (inactive).

For the compound `O=C(NNc1nccc(Nc2ccc(S(=O)(=O)Nc3ccncc3)cc2)n1)c1ccccc1`, the growth was 119% (inactive).

Consider `CN1CCN(CC#CCn2c3c(c4ccccc42)C[C@]2(C)[C@H]4CC[C@@H]5[C@H]6[C@H]7OC(=O)[C@@]6(CCC7(C)C)CC[C@@]5(C)[C@]4(C)CC[C@H]2C3(C)C)CC1`, for which the growth was 66.3% (inactive).

Turning to `C#CCN(C)Cc1ccccc1`, the growth is 101% (inactive) and 96.4% (inactive).

Turning to `C/C(=N\NC(=O)c1ccncc1)c1ccccc1O`, the growth was 5.87% (active) and 2.85% (active).

Regarding `CCOC(=O)C(=Cc1cccc(Cl)c1)C(=O)OCC`, the growth is -2% (active).

Regarding `O=C(NNc1ccc(-c2ccccc2)nn1)c1ccccc1`, the growth is 98.8% (inactive).

Regarding `N#Cc1c(C(F)(F)F)cc(Nc2ccc3nc(NCCN4CCCC4)oc3c2)n2c1nc1ccccc12`, the growth was 86.6% (inactive).

As for `CC(C)C/C=C/C=C/C(=O)N[C@@H](CC(N)=O)C(=O)N[C@@H]1C(=O)N[C@H](c2ccc(O)cc2)C(=O)N[C@H](CCCN)C(=O)N[C@H]([C@@H](C)O)C(=O)N[C@H](c2ccc(O)cc2)C(=O)N[C@H](c2ccc(O)cc2)C(=O)N[C@H]([C@H](C)O)C(=O)N[C@H](Cc2ccccc2)C(=O)N[C@H](CCCN)C(=O)N[C@H](c2ccc(O[C@H]3O[C@@H](CO)[C@@H](O)[C@@H](O)[C@H]3O[C@@H]3O[C@H](CO)[C@H](O)[C@H](O)[C@@H]3O)cc2)C(=O)N[C@H]([C@H](C)O)C(=O)N[C@H](c2ccc(O)cc2)C(=O)NCC(=O)N[C@H](CC(C)C)C(=O)N[C@H](C)C(=O)N[C@H](c2ccc(O)c(Cl)c2)C(=O)O[C@@H]1C(N)=O`, the growth is 72.1% (inactive).

As to `O=C(/C=C\c1ccnc2ccccc12)c1ccc([N+](=O)[O-])cc1`, the growth was 47.1% (inactive) and 30.4% (inactive).

In the case of `C=CCN=c1sc2c(n1NC(=O)c1cc3ccc1CCc1ccc(cc1)CC3)C(=O)c1ccccc1C2=O`, the growth was -20.1% (active).

Consider `Cc1nn(-c2nc3ccccc3[nH]2)c2c1C(c1ccc(OCC(N)=O)cc1)CC(=O)N2` (stereo not given), for which the growth is 113% (inactive).

Regarding `COc1ccc2c(c1)NC1=C(C(=O)OC1)C2c1cc(OC)c2c(c1)OCO2` (stereo not given), the growth is 0.722% (active).

Take `CCN(CC)CCOc1ccc(-c2nc3cc(Cl)ccc3s2)cc1`: the growth is -74.2% (active).

For `COC(=O)[C@H]1[C@H]2C[C@@H]3c4[nH]c5cc(OC)ccc5c4CCN3C[C@H]2C[C@@H](OC(=O)/C=C/c2cc(OC)c(OC)c(OC)c2)[C@@H]1OC`, the growth is -40.1% (active).

As to `CC(C)(C)NC(=O)C(OC(=O)C1CCc2cc(F)ccc2O1)c1ccccc1Cl` (stereo not given), the growth was 103% (inactive).

Take `CC1(C)[C@@H](OC(=O)CCC(=O)O)CC[C@]2(C)[C@H]3C(=O)C=C4[C@@H]5C[C@@](C)(C(=O)O)CC[C@]5(C)CC[C@@]4(C)[C@]3(C)CC[C@@H]12`: the growth is 84.9% (inactive) and -56.3% (active).

For `N#Cc1c(N)[nH]c(S)c1C#N`, the growth is 99% (inactive).
